In PMC4336329 (PLoS ONE, 2015):
About 2,200 (0.71%) of roughly 310,000 compounds showed an effect of 50% or more. The effect is printed as a negative number. What follows is part of a selection rich in strong results, with near analogues and random picks from the rest.

The compounds below were run against human ether-à-go-go-related gene (hERG) potassium channel (human, UniProt Q12809) (assay: primary screen, population patch clamp on CHO cells stably expressing hERG; higher = less effect of the substance).
Sequence of human ether-à-go-go-related gene (hERG) potassium channel (Q12809 whole entry, looked up): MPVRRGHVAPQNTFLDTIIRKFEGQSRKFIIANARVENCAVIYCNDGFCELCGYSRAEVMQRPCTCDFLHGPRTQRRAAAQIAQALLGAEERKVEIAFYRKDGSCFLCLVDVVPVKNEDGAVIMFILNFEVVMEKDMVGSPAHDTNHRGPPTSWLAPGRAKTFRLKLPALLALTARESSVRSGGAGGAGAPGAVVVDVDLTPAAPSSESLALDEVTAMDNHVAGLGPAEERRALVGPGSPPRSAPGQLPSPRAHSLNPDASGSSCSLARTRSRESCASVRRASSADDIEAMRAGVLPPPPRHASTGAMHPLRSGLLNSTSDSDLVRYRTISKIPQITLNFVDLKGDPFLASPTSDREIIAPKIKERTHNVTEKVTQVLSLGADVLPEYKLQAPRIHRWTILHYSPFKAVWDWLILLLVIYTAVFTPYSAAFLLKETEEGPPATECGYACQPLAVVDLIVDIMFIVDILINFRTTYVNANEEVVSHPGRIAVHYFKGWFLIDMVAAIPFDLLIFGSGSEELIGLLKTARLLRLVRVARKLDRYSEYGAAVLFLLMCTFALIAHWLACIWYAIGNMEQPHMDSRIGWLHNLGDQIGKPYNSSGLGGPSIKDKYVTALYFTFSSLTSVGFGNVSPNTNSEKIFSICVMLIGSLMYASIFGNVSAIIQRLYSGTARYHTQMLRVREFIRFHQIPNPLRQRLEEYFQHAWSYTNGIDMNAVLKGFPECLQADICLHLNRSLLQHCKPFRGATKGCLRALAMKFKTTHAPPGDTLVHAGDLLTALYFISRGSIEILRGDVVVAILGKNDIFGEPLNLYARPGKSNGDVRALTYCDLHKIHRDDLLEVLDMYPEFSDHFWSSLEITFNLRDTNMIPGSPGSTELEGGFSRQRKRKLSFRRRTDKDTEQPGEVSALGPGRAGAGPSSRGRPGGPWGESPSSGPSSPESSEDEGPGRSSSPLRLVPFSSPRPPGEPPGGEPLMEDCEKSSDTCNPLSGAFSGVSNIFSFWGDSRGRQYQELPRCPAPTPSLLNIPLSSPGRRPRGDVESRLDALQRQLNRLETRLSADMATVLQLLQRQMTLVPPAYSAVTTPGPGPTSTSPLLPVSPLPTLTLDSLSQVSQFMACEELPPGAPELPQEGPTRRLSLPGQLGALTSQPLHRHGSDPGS

Structure (SMILES) | hERG current change (%, negative = inhibition) at 1uM
Nc1nc(CN2CCN(Cc3ccccc3)CC2)nc(Nc2ccccc2)n1 | -56.3%
Cn1cc(CN2CCC(n3nccc3NC(=O)c3ccccc3Cl)CC2)c2ccccc21 | -47.6%
CCC1CCCCN1CC(=O)c1ccc(OC(F)F)cc1 (stereo not shown) | -80.2%
O=C(CCOc1ccccc1)Nc1ccnn1C1CCN(Cc2ccc(O)cc2)CC1 | -3.76%
CCOC(=O)CSc1ncnc2c(C(=O)OCC)c3n(c12)CCC3 | -10.4%
COc1cccc(C2c3[nH]c4ccccc4c3C[C@H]3C(=O)N(C)CC(=O)N23)c1 (stereo partly shown) | -1.14%
Cc1cccc(OCC(=O)Nc2ccc3c(c2)nc(CCN2CCC(C)CC2)n3C)c1 | -47.9%
O=C1CN(c2ccccc2)C(=S)N1C(=O)c1ccccc1 | 13.5%
CN(C)CCCN(C(=O)c1ccco1)c1nc2c(F)cc(F)cc2s1.Cl | -60.2%
Cc1ccc(C(=O)C2CCN(CC(=O)N3CCN(c4ccc(F)cc4)CC3)CC2)cc1 | -66.5%
O=C1c2ccccc2C(=O)N1CCCc1nc(-c2ccccn2)no1 | -4.38%
Cc1ccc(NC(=O)/C(C#N)=C/c2ccc(C)s2)c(C)c1 | 14.2%
COc1ccccc1Oc1ccc2c(c1)C(=O)N(c1ccc(Br)c3cccnc13)C2=O | 1.75%
COc1ccc(C(=O)NC(=S)Nc2ccc(S(=O)(=O)Nc3cc(OC)nc(OC)n3)cc2)cc1 | 13.7%
Oc1ccc(/C=N/Nc2ccc(C(F)(F)F)cn2)cc1 | 7.84%
O=C(CN1CCN(Cc2ccccc2)CC1)Nc1ccc(Cl)cc1 | -32.3%
Cc1nn(Cc2ccccc2)c(C)c1NC(=O)CSc1nc2c(c(C(F)(F)F)n1)CCc1ccccc1-2 | 2.11%
CCOC(=O)c1ccc2c(c1)n(Cc1ccccc1)c(C)[n+]2CC.[O-][Cl+3]([O-])([O-])[O-] | 1.03%
OCC1(CCc2ccccc2)CCCN(CCCC(F)(F)F)C1 (stereo not shown) | -13.2%
C=CCNC(=O)C1CCN(c2cc(C)nc(-c3ccccc3)n2)CC1 | -12.2%
COC(=O)c1ccc2nc(NC(=O)CN3C(=O)CCC3=O)sc2c1 | 14.3%
COc1ccc(NC(=O)CCn2ccnc2)c(OC)c1 | 9.53%
COc1ccc(CCN2CCCC(CN(C)C(=O)c3ccoc3)C2)cc1 (stereo not shown) | -32.6%

Structure (SMILES) | hERG current change (%, negative = inhibition) at 1uM
COc1ccc(CCN(C)C/C=C/c2ccccc2[N+](=O)[O-])cc1OC | -54.3%
Cc1cccc(Nc2cc(C)nc3ccccc23)c1.Cl | -33.5%
Cc1ccc(COC(=O)c2cc(S(=O)(=O)N3CCCCC3)ccc2N2CCOCC2)cc1 | -1.22%
CCn1cc(C(=O)NCCCN2CCCCCC2)c(=O)c2cc(S(=O)(=O)N3CCc4ccccc4C3)ccc21 | -24.5%
CCCCNC(=O)C1CCC(CNS(=O)(=O)c2c(C)cc(C)cc2C)CC1 (stereo not shown) | -13.4%
Cc1cccc(Nc2nc(N)nc(CN3CCN(c4ccccc4)CC3)n2)c1 | -7.51%
CCOC(=O)c1sc(-c2ccccc2)nc1C | 9.24%
Cc1cccc(C)c1OCC(O)CN1CCc2ccccc2C1.Cl (stereo not shown) | -24.3%
COc1ccc(-n2c(NN)nc3sc4c(c3c2=O)CCCC4)cc1 | -9.75%
CCCCNC(=O)CCCN1C(=O)c2cccnc2Sc2ccccc21 | 14.1%
c1ccc(-c2noc(-c3ccc4c(c3)OCO4)n2)nc1 | 14.3%
CCN(CC)CCNc1ncnc2c1[nH]c1ccc(OC)cc12 | -42.6%
COc1ccccc1C(=O)Nc1ccnn1C1CCN(Cc2ccccc2OCCO)CC1 | -79.5%
CCN1CCN(c2oc(COc3ccc(Cl)cc3)nc2C#N)CC1 | -79.3%
COCc1ccc(C(=O)N(C)CC2CCCN(CCc3ccc(Cl)cc3)C2)o1 (stereo not shown) | -65.1%
COc1cc2c(cc1OC)/C(=C/C#N)NC(C)(C)C2 | 7.09%
O=C1c2ccccc2C(=O)c2c1cccc2N1CCCC1 | 8.54%
N#Cc1ccc(Cn2ccnc2C(=O)Nc2ccccc2)cc1 | -86.8%
CCOc1ccc(C(=O)Nc2ccc(S(=O)(=O)N3C[C@@H]4C[C@@H](C3)c3cccc(=O)n3C4)cc2)cc1 | -1.43%
O=C(Nc1nccs1)c1nc[nH]c1C(=O)N1CCc2ccccc2C1 | 3.14%
N#C/C(=C/c1ccc(Cl)cc1)NC(=O)c1ccccc1 | 12.2%
CC(C)Cc1cc(C(=O)O)n[nH]1 | 5.43%
Cc1ccc(-n2c(SCC(N)=O)nnc2-c2ccccn2)cc1C | 13%

Structure (SMILES) | hERG current change (%, negative = inhibition) at 1uM
O=C(COc1ccc(F)cc1)Nc1c(C(=O)N2CCC(N3CCCCC3)CC2)oc2ccccc12 | -33.8%
CCN1CCN(c2nc(Nc3cccc(OC)c3)nc(N)c2[N+](=O)[O-])CC1 | -60.6%
CN1CCN(C(=O)c2ccc(Oc3ccc([N+](=O)[O-])cc3)cc2)CC1 | -11.7%
CCOC(=O)CSc1nc(CC)nc2ccccc12 | 4.2%
CC1(C)Cc2c(cnn2-c2ccc(F)cc2)C(NC(=O)c2ccoc2)C1 (stereo not shown) | -95.7%
Cc1cc2c(cc1C)C(c1ccccc1Br)CC(=O)N2 (stereo not shown) | 13.7%
CCc1ccc(N2C(=O)NC(=O)C(CCc3ccncc3)(CCc3ccncc3)C2=O)cc1 | -41.1%
COc1ccc(/C=C(/NC(=O)c2ccc([N+](=O)[O-])cc2)C(=O)NCCCN(C)C)cc1 | -65.3%
Br.CCCCN1C2=NCCCN2c2ccccc21 | -6.43%
Cc1ccc(C)c(S(=O)(=O)NCC(=O)NCc2ccco2)c1 | 4.55%
CC[C@]12CCCN3CCc4c(n(c5ccccc45)[C@](O)(C(=O)OC)C1)[C@@H]32 | -69.4%
CC[n+]1c(/C=C/c2ccc(N(C)C)cc2)ccc2ccccc21.[I-] | -27%
O=C(c1ccc(Cl)s1)N1CCCC1 | 6.35%
CCOC(=O)c1nc2cc3n(c(C)c-2c1C)C(C)C(CC)=C3C.Cl (stereo not shown) | -39.5%
O=[N+]([O-])c1ccc(-c2ccc(S(=O)(=O)NCCN3CCCC3)cc2)cc1 | -77.3%
Cc1ccc(Cn2cccc(NC(=O)CCC3CCCC3)c2=O)cc1 | 1.91%
O=C(CN(C(=O)c1csnn1)c1ccc2c(c1)OCCO2)NCc1ccc(F)cc1 | -1.13%
COc1ccc(CNC(=O)C2(CC3CC(c4ccccc4)=NO3)CCN(C(=O)CCCCCBr)CC2)cc1 (stereo not shown) | -60.3%
O=C(CCCN1CCC(n2c(=O)[nH]c3ccccc32)CC1)c1ccc(F)cc1 | -80.8%
CC(=O)CC(c1ccccc1)c1c(O)c2ccccc2oc1=O.[Na] (stereo not shown) | 15.2%
O=c1ccc(-c2nc3ccccc3n2Cc2ccccc2Cl)c[nH]1 | 4.18%
